Results as given in PubChem BioAssay AID2279 (Southern Research Specialized Biocontainment Screening …, 2010).
Measured potencies and affinities stand elsewhere. Calls of active or inactive are those of the source. The rule behind the calls is not given here.

Assay: CCR5-tropic HIV-1 fusion blockers – cell-based, CCR5-tropic Env, dose response (AID 2279)
Conditions: CCR5-tropic HIV-1 Env, reporter read-out; series mostly up to 50 µM; inhibition: at the top concentration

inhibition, inactive:
Cc1ccccc1C(=O)Nc1cccc(C(=O)N/N=C/c2cc(Cl)cc([N+](=O)[O-])c2O)c1 39.4%, O=C(O)CN1C(=O)/C(=C\c2cccc(OCc3ccc(Cl)cc3Cl)c2)SC1=S 22.3%, Cc1ccc(S(=O)(=O)Oc2ccc(/C=C3\C(=N)N4N=C(S(C)(=O)=O)SC4=NC3=O)cc2)cc1 -3.81%, CC(Oc1ccc(Cl)cc1Cl)C(=O)Nc1ccc(S(=O)(=O)Nc2cnc3ccccc3n2)cc1 (centres undefined) 20.3%, O=C1/C(=C2\C(=O)N(Cc3ccc(F)cc3)c3ccccc32)SC(=S)N1CCS(=O)(=O)O -4.42%, O=C(O)c1[nH]c2ccccc2c1C(c1cc(Cl)cc([N+](=O)[O-])c1O)c1c(C(=O)O)[nH]c2ccccc12 -29.6%, COc1ccccc1OCCOc1ccc(/C=C2\C(=N)N3N=C(S(C)(=O)=O)SC3=NC2=O)cc1 8.49%, O=C(NN1C(=O)/C(=C/c2ccc(O)cc2)SC1=S)c1ccccc1O 21%, O=C(O)CN1C(=O)/C(=C\c2cc(Br)ccc2OCc2ccccc2F)SC1=S -3.94%, Cc1ccc2nc(N3C(=O)C(O)=C(C(=O)c4ccco4)C3c3cccc(O)c3)sc2c1 (centres undefined) -0.55%, COc1cc(/C=C2\C(=N)N3N=C(S(C)(=O)=O)SC3=NC2=O)ccc1OC(=O)c1ccco1 -2.37%, CCc1ccc(S(=O)(=O)/N=C2\C=C(NS(=O)(=O)c3ccccc3)C(=O)c3ccccc32)cc1 -36.3%, CCOc1cc(/C=N/N=C2/NC(=O)C(CC(=O)O)S2)ccc1OCc1ccc(Cl)cc1Cl (centres undefined) 21.9%, CC(C)COc1ccc(-c2nn(-c3ccccc3)cc2/C=C2/SC(=S)N(CC(=O)O)C2=O)cc1 -10.6% [at 25 µM], COc1ccc(NC(=O)c2c[nH]n3c(=O)cc(C4CCN(C(=O)OC(C)(C)C)CC4)nc23)cc1Cl -8.31%, O=C(O)C(c1ccccc1)N1C(=O)/C(=C\c2ccc(O)c(O)c2)SC1=S (centres undefined) -7.75%, CCOC(=O)c1sc(N2C(=O)C(O)=C(C(=O)c3ccco3)C2c2ccc([N+](=O)[O-])cc2)nc1C (centres undefined) 35.6%, CCc1ccc(/C=C2\SC(=S)N(CCCC(=O)Nc3ccccc3C(=O)O)C2=O)cc1 16.9%, CCOC(=O)C1=C(C)N=c2s/c(=C\c3ccc(OCC(=O)O)c(OC)c3)c(=O)n2C1c1ccc(OC)cc1 (centres undefined) -3.5%, O=C(NCc1ccccc1)c1ccc2c(=O)[nH]c3c(C(=O)NCC4CCCO4)sc(=S)n3c2c1 (centres undefined) 14.7%, O=C(O)CCN1C(=O)/C(=C\c2cccc(Oc3ccccc3)c2)SC1=S -2.4%, O=C(COc1ccc(Cl)cc1)Nc1cc(NC(=O)COc2ccc(Cl)cc2)cc(C(=O)O)c1 -12.1%, Cc1cccc(C)c1-n1cccc1/C=C1\SC(=S)N(c2cccc(C(=O)O)c2)C1=O 17.3%, O=C(O)c1[nH]c2ccccc2c1C(c1cccc(O)c1)c1c(C(=O)O)[nH]c2ccccc12 -15.4%, COc1cccc(NS(=O)(=O)c2ccc3c(c2)C2C=CCC2C(c2ccc(C(=O)O)cc2)N3)c1 (centres undefined) 11.7%, CCOc1ccc(NC(=NCc2ccc3c(c2)OCO3)SC2CC(=O)N(c3ccc(C(=O)O)cc3)C2=O)cc1 (centres undefined) 31.2%, COc1cc(/C=N/NC(=O)C(Cc2c[nH]c3ccccc23)NC(=O)OCc2ccccc2)cc([N+](=O)[O-])c1O (centres undefined) 9.4%, O=C(O)c1cc(NN=C2c3ccccc3-c3ccccc32)ccc1Cl -10.1%, CC(C)CS(=O)(=O)C1=NN2C(=N)/C(=C\c3ccc(OC(=O)c4ccco4)cc3)C(=O)N=C2S1 20.7%, O=C(O)COc1ccccc1/C=N/Nc1ccc(S(=O)(=O)Nc2ccc(Cl)cc2)cc1[N+](=O)[O-] -4.47%, CC1=C(C(=O)Nc2ccccc2)C(c2ccc(Cl)cc2)n2c(s/c(=C/c3cccc(OCC(=O)O)c3)c2=O)=N1 (centres undefined) -8.74%, CC(C)S(=O)(=O)C1=NSC2=NC(=O)/C(=C\c3ccc(OC(=O)c4ccco4)cc3)C(=N)N21 8.59%, O=c1/c(=C\c2cc([N+](=O)[O-])cc([N+](=O)[O-])c2O)sc2nc3ccccc3n12 -6.52%, CCOc1cc(/C=C2\SC(=S)N(C(C(=O)O)c3ccccc3)C2=O)ccc1O (centres undefined) -11.8%
